Results filed as inconclusive are left out. Calls of active or inactive are those of the source. The calls were made as follows: active = hit-call score of the fitted dose curve at least 0.9, where 1 is the maximum; inconclusive = response in the unintended direction; inactive = score below 0.9.

AC50 and outcome data for 18 compounds are collected here from PubChem BioAssay (EPA / NIEHS).

Chain of human Phosphodiesterase 10 (PDE10), PDE10A (gene 10846) (Q9Y233 whole entry, looked up): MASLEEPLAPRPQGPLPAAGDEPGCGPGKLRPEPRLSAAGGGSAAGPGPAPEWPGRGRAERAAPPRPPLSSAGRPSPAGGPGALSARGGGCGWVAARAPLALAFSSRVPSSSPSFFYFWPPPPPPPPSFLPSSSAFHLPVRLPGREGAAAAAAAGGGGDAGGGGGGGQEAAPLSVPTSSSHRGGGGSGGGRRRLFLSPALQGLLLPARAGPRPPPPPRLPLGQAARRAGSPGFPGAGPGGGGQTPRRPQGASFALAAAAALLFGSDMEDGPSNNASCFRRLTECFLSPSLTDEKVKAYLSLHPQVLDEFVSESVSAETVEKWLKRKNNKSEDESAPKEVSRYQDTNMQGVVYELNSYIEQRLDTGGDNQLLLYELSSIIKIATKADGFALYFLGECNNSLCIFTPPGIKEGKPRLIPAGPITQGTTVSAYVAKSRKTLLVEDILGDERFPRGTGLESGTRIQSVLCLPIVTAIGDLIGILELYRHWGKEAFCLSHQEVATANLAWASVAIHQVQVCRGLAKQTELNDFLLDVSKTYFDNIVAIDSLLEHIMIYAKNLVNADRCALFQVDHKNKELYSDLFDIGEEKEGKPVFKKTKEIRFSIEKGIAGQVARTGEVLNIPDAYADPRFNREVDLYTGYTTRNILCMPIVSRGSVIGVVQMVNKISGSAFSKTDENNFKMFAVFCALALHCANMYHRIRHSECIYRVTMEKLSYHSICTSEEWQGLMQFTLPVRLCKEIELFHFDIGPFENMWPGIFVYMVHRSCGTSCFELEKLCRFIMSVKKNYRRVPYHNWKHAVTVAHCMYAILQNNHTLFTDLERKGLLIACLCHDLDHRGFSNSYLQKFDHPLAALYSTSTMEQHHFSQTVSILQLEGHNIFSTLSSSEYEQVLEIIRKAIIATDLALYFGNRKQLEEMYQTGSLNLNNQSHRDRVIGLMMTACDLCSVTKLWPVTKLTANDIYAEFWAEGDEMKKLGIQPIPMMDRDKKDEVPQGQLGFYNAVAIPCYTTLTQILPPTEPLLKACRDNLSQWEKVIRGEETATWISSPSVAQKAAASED

In this assay the target is human Phosphodiesterase 10 (PDE10), PDE10A (gene 10846) (UniProt Q9Y233). The assay can be described thus: NVS_ENZ_hPDE10: NovaScreen (NVS) Enzymatic Assay for human Phosphodiesterase 10 (PDE10) (AID 2283195). The protocol:
NVS_ENZ_hPDE10 is a biochemical, single-readout assay that uses extracted gene-proteins in a cell-free assay. Measurements were taken 1 hour after chemical dosing in a 384-well plate.NVS_ENZ_hPDE10 is one of one assay component(s) measured or calculated from the NVS_ENZ_hPDE10 assay. It is designed to make measurements of enzyme activity, a form of enzyme reporter, as detected with fluorescence intensity signals by Fluorescence and electrophoretic mobility shift technology.Data from the assay component NVS_ENZ_hPDE10 was analyzed into 1 assay endpoint. This assay endpoint, NVS_ENZ_hPDE10, was analyzed in the positive analysis fitting direction relative to DMSO as the negative control and baseline of activity. Using a type of enzyme reporter, loss-of-signal activity can be used to understand changes in the enzymatic activity as they relate to the gene PDE10A. Furthermore, this assay endpoint can be referred to as a primary readout, because this assay has produced multiple assay endpoints where this one serves a enzymatic activity function. To generalize the intended target to other relatable targets, this assay endpoint is annotated to the esterase intended target family, where the subfamily is phosphodiesterase.
Binding assays used specific radioligands (tritiated, iodinated) with non-radioactive competitive displacement ligands in agonist or antagonist protocols (as indicated) and various reference compounds and inhibitors to titrate specific binding to receptors and transporters. Most enzyme assays (CYPs, kinases, phosphatases, proteases, HDACs) used recombinant protein and specific substrates (fluorescence mostly, some colorimetric and radioactive) and inhibitors, followed by a biochemical separation of substrate and product. All assays for the biochemical HTS were initially run in duplicate at a single concentration (10 uM for CYP450 assays and 25 uM for all others). Assay-chemical combinations meeting a pre-defined threshold (e.g., 30% inhibition and other criteria defined below) were then run in singleton concentration-response format with maximum concentration of 20 uM for CYPs and 50 uM for all others. Each assay was run with positive and negative controls, and concurrent controls on every plate. The follow-up (secondary) screen tested active chemical-pairs in concentration series, as well as a few additional assays not tested in the primary screen, some selected negative inactives, and several cases re-run in the concentration series for confirmatory purposes.
Regarding `COc1cc2ncnc(Nc3cccc(Cl)c3)c2cc1OC`, the half-maximal activity concentration (AC50) was 2.52 µM (active). For `CCc1c(C)cc(N)c(CC)c1N`, the compound was classed as inactive.

For `Cc1c(Cl)c(=O)oc2cc(O)ccc12`, the AC50 was 0.582 µM (active). `CC(=O)OCc1ccc2c(c1)OCO2`: the call was inactive.

Regarding `CC1(C)[C@H](C(=O)OCc2cccc(Oc3ccccc3)c2)[C@@H]1C=C(Cl)Cl`, the result was inactive.

Turning to `OCC(CO)(CO)COCC(CO)(CO)CO`, the AC50 was 23.1 µM (active).

Take `CCO[Si](CCCS)(OCC)OCC`: the AC50 is 32.1 µM (active).

For `Nc1cc([N+](=O)[O-])ccc1Cl`, the compound was classed as inactive.

Regarding `CC1CCC2CC1C2(C)C` (stereo not drawn), the outcome was inactive. For `O=[N+]([O-])c1cc(C(F)(F)F)ccc1Cl`, the AC50 is 35 µM (active).

On to `OC1C(O)C(O)C(O)C(O)C1O` (stereo not drawn), for which the call was inactive.

In the case of `c1ccc2c(c1)c1cccc3ccc4cccc2c4c31`, the compound was classed as inactive. With `Cc1ccc2ccccc2n1`, the AC50 was 9.74 µM (active). Consider `O=C=NC1CCC(CC2CCC(N=C=O)CC2)CC1` (stereo not drawn), for which the call was inactive.

As for `COC(=O)OC`, the result was inactive.

For the compound `CCCCC(CC)COCCC#N` (stereo not drawn), the outcome was inactive. On the same count and under the same terms, under `CCCCC/C=C/C=C/C=O` stands “inactive”; under `C#C[C@]1(O)CC[C@H]2[C@@H]3CCC4=Cc5oncc5C[C@]4(C)[C@H]3CC[C@@]21C`, “inactive”.

For orientation: AC50 means the midpoint of the concentration-response curve, whichever way the signal moves.
